Data taken from PubChem BioAssay (NCI).
Several values for one entry are separate records, joined by “and”; a condition that tells them apart may be missing. Equal entries are not always repeated. Compounds without any hit were thinned out: in the full panel of roughly 83,000, 20% have a hit.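 Interpretation: 100, growth as untreated; towards 0, rising growth inhibition; 0, no net growth; 0 to -100, cell death. Compounds scoring below 10 were considered active.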 Activity calls are given as the source filed them.

How the values were obtained:
Experiment in all cases: NCI-60 one-dose screen, 48 h (100 = growth as untreated, 0 = no growth, -100 = all killed)
OVCAR-8 ovarian = settings: 10 µM
OVCAR-5 ovarian = settings: 10 µM unless noted
OVCAR-4 ovarian = settings: 10 µM unless noted
SK-OV-3 ovarian = settings: 10 µM unless noted
IGROV1 ovarian = settings: 10 µM unless noted
HS 578T breast = settings: 10 µM unless noted
NCI/ADR-RES ovarian = settings: 10 µM unless noted
BT-549 breast = settings: 10 µM unless noted
MDA-MB-435 melanoma = settings: 10 µM unless noted
SW-620 colon = settings: 10 µM unless noted
MCF7 breast = system: MCF7 breast
HCT-116 colon = settings: 10 µM unless noted
HCC-2998 colon = settings: 10 µM unless noted
KM12 colon = settings: 10 µM unless noted
T-47D breast = settings: 10 µM unless noted

Compound	growth (OVCAR-8 ovarian)	growth (OVCAR-5 ovarian)	growth (OVCAR-4 ovarian)	growth (SK-OV-3 ovarian)	growth (IGROV1 ovarian)	growth (HS 578T breast)	growth (NCI/ADR-RES ovarian)	growth (BT-549 breast)	growth (MDA-MB-435 melanoma)	growth (SW-620 colon)	growth (MCF7 breast; 10 µM)	growth (HCT-116 colon)	growth (HCC-2998 colon)	growth (KM12 colon)	growth (T-47D breast)	growth (MCF7 breast; 100 µM)
Oc1cc[c]([Hg][Cl])cc1	105% (inactive)	116% (inactive)	100% (inactive)	135% (inactive)	87.8% (inactive)	85.5% (inactive)	107% (inactive)	128% (inactive)	96% (inactive)	105% (inactive)	50.5% (inactive)	91% (inactive)	114% (inactive)	97.4% (inactive)		
C[C@H]1CCC/C=C/[C@@H]2C[C@H](O)C[C@H]2[C@H](O)/C=C/C(=O)O1		32.1% (inactive)	-30.5% (active)	35.9% (inactive)	-54.8% (active)	57.9% (inactive)	7.27% (active)	2.5% (active)	0.489% (active)	-20.4% (active)	-11.9% (active)	-70.8% (active)	-49.5% (active)	-59.8% (active)	-26.1% (active)	
CC(=O)O[C@H]1C[C@@H]2OC3C=C(C)CCC3(C)[C@@]1(C)[C@@]21CO1 (some centres undefined)	-9.39% (active) and -19.9% (active)	6.22% (active) and 5.12% (active)	-5.17% (active) and -15.1% (active)	5.54% (active) and -8.41% (active)	-12.6% (active) and -11.8% (active)	-6.29% (active)	-14% (active) and -10.5% (active)	-28.8% (active) and -11.6% (active)	-21.1% (active) and -27.5% (active)	0.513% (active) and -7.31% (active)	-0.46% (active) and -15% (active)	-22.5% (active) and -18.6% (active)	-27.6% (active) and -20.3% (active)	-21.9% (active) and -43% (active)	-4.55% (active) and -14.4% (active)	
Cc1cc(N=Nc2ccccc2C)ccc1N	82.1% (inactive)	84.7% (inactive)	69.2% (inactive)	99.1% (inactive)	77.1% (inactive)		79.4% (inactive)	69.7% (inactive)	82.9% (inactive)	84.7% (inactive)	58.7% (inactive)	78.1% (inactive)		78.2% (inactive)	59% (inactive)	
COc1cccc2c1cc([N+](=O)[O-])c1c(C(=O)O)cc3c(c12)OCO3	55.2% (inactive)	106% (inactive) and 85.3% (inactive)	82.8% (inactive) and 141% (inactive)	86% (inactive) and 95.1% (inactive)	58.6% (inactive) and 59.2% (inactive)	107% (inactive) and 110% (inactive)	70.7% (inactive) and 104% (inactive)	91.7% (inactive) and 102% (inactive)	93.1% (inactive) and 100% (inactive)	79.5% (inactive) and 109% (inactive)	38.2% (inactive) and 94% (inactive)	72.4% (inactive) and 92.3% (inactive)	47.7% (inactive) and -1.44% (active)	84.6% (inactive) and 99.1% (inactive)	91.3% (inactive) and 84.2% (inactive)	15.3% (inactive) and 2.6% (active)
CC1=C(CO)C2=C(C)C3(CC3)[C@@](C)(O)C(=O)C2=C1		14.3% (inactive)		16.3% (inactive)		8.86% (active)	3.84% (active)	-55.8% (active)	10.7% (inactive)	26.3% (inactive)	8.34% (active)	2.68% (active)	-76.7% (active)	12.4% (inactive)	7.12% (active)	
